In all, about 5,500 compounds went through this assay and about 2,000 (36%) were called active. Roughly 18% stayed inconclusive and do not appear here. No stated cut-off is given here; in the data, active means normalized growth mostly below about 0.91 (no sharp cut-off); inconclusive means no clear call, values can overlap the other calls; inactive means mostly above about 0.92. The list shows a part of the results.
Assay: chemical genetic growth profiling, strain panel (AID 1159580);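 further: tested at 20 µM; growth read once vehicle control cultures reached saturation at 30 °C; 1 = growth at the plate median or of vehicle wells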
Settings: S. cerevisiae deletion strains, growth OD

Measured: normalized growth

NOCC(=O)O
inactive: locus YAL040C, strain CLN3, stronger effect = lower value 0.96 | locus YCL061C, strain MRC1 (second series), stronger effect = lower value 0.985 | locus YDR363W, strain ESC2, stronger effect = lower value 1.01 | locus YER002W, strain NOP16, stronger effect = lower value 0.997 | locus YGR229C, strain SMI1, stronger effect = lower value 0.979 | locus YJR075W, strain HOC1, stronger effect = lower value 1 | locus YNL128W, strain TEP1, stronger effect = lower value 0.977 | locus YNL175C, strain NOP13, stronger effect = lower value 1.01 | locus YNL197C, strain WHI3, stronger effect = lower value 0.993 | locus YNL224C, strain SQS1, stronger effect = lower value 1.04 | locus YNL322C, strain KRE1, stronger effect = lower value 0.998 | locus YOR083W, strain WHI5 (second series), stronger effect = lower value 0.993 | locus YPL055C, strain LGE1, stronger effect = lower value 0.999
